The entries come from a sample that favours hits as a whole.
EZH2 inh: blocks human EZH2/PRC2 H3K27 methylation. Q15910. DELFIA TRF, 1 h. inhibition, % at 12.5 µM. hit rate 0.35% among 57,000. AID 651548;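 active means mean inhibition of replicates at least 50% and every single replicate also reaching 50%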;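 further: dimethyl H3K27 on biotinylated H3 21-44 peptide detected by antibody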
Target sequence (Q15910 whole entry, looked up): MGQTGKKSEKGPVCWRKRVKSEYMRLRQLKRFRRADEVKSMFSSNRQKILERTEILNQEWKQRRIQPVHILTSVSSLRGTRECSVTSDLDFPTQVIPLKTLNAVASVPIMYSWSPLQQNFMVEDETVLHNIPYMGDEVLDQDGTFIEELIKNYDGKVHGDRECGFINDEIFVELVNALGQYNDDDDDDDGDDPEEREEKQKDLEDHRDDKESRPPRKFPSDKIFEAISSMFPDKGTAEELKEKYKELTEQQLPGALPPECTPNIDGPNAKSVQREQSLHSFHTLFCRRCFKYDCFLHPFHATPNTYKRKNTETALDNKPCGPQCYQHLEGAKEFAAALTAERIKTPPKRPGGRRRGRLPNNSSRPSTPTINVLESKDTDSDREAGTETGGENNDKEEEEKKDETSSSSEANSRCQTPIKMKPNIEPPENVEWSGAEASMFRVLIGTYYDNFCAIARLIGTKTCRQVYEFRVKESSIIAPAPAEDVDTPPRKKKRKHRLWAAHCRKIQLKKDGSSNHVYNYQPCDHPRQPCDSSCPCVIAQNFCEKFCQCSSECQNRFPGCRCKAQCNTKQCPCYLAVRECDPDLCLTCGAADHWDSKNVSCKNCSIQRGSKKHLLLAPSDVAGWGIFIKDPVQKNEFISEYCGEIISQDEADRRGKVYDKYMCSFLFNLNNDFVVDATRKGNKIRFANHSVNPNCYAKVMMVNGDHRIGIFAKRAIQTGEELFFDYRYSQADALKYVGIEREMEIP
Each line names hits and unclear results; the compound was inactive in the other large screens.

COc1ccc(NC(=O)c2ccco2)cc1NC(=O)COc1cc(C)c(Cl)c(C)c1	none
Nc1nc(SCC(=O)c2ccc(Oc3ccccc3)cc2)n[nH]1	none
O=C(NO)c1cccc(C(=O)N/N=C/c2ccccc2Br)c1	none
CCCC#Cc1cnc2c(c1)C(=O)N([C@H](C)CO)C[C@H](C)[C@H](CN(C)C(=O)CN1CCOCC1)O2	EZH2 inh 94.8
COc1ccc(CCNS(=O)(=O)c2cc(C)ccc2OC)cc1	none
O=C(CCCCCC(=O)N/N=C/c1cc(O)ccc1O)NO	none
COc1cc(Cc2nccc3cc(OC)c(OC)cc23)c(NC(=O)c2cccc(Br)c2)cc1OC	none
O=C(CSc1nc2sc3c(c2c(=O)[nH]1)CCCC3)N(c1ccccc1)c1ccccc1	none
CCCC#Cc1cnc2c(c1)C(=O)N([C@@H](C)CO)C[C@@H](C)[C@H](CN(C)C(=O)CN1CCOCC1)O2	none
O=C(CCCCCC(=O)N/N=C/c1ccc(Br)o1)NO	none
O=[N+]([O-])c1ccc(OCCCSc2ncccn2)cc1	none
N#Cc1c(NC(=O)CSc2n[nH]c(-c3ccc(Cl)cc3Cl)n2)sc2c1CCCC2	EZH2 inh 52
O=C(CCCCCC(=O)N/N=C/c1ccc(O)cc1O)NO	none
CCOc1ccc2nc(NCc3cc(OC)c(OC)cc3OC)sc2c1	none
CSc1ccccc1NC(=O)CN(c1cccc(F)c1)S(C)(=O)=O	none
C(=C\c1nn2c(Cn3cnc4ccccc43)nnc2s1)/c1ccccc1	none
CC(C)(C)[S@](=O)N1Cc2cc(C(=O)NCCc3ccncc3)nc(-c3cccc(-c4cccc(C#N)c4)c3)c2[C@@H]1CCO	none
COc1ccc(/C=N/NC(=O)c2cccc(C(=O)NO)c2)cc1Br	none
O=C(CSc1n[nH]c(-c2ccc(Cl)cc2Cl)n1)Nc1ccccc1F	none
COc1ccc(-c2nc(SCC(=O)Nc3ccc(Br)c(Cl)c3)n[nH]2)cc1	EZH2 inh 56.8
O=C(NO)c1cccc(C(=O)N/N=C/c2cc(Br)cc(Br)c2O)c1	none
CC(C)(C)[S@@](=O)N1Cc2cc(C(=O)NCc3ccncc3)nc(-c3cccc(-c4ccc(C#N)cc4)c3)c2[C@H]1CCO	none
C=C1[C@H]2CC[C@@]3(C)[C@H](c4ccoc4)OC(=O)C[C@]13O[C@H]1C[C@H](O)C(C)(C)[C@H](CC(=O)OC)[C@]12C	none
Cc1cc(Oc2ccccc2)nc(SCC(N)=O)n1	none
COc1ccc(-c2coc3cc(O[C@@H]4O[C@H](CO)[C@@H](O)[C@H](O)[C@H]4O)cc(O)c3c2=O)cc1	none
CC1(C)CC(n2c(SCC(=O)c3ccc(Cl)cc3)nc3ccccc3c2=O)CCO1 (stereo unspecified)	none
CCCc1c(OCCCOc2ccc(OCC(=O)O)cc2)ccc(CC=O)c1O	EZH2 inh 54.7
CC1CCc2c(sc3nc(SC(C)C(=O)Nc4ccccc4)nc(N)c23)C1 (stereo unspecified)	none
CC(C)(C)[S@@](=O)N1Cc2cc(C(=O)NCCc3ccncc3)nc(-c3cccc(-c4ccc(C#N)cc4)c3)c2[C@H]1CCO	EZH2 inh 50.4
O=C(Nc1ccccc1C(=O)O)c1cccc(S(=O)(=O)Nc2ccccc2F)c1	none
COC(=O)c1c(NC(=O)CN(c2cc(C)ccc2C)S(C)(=O)=O)sc2c1CCCC2	none
O=C(O)CC(CCc1ccccc1)OC1OC(CO)C(O)C(O)C1O (stereo unspecified)	EZH2 inh 98
O=C(CSc1nc(-c2ccccc2)cc(=O)[nH]1)Nc1cc(C(F)(F)F)ccc1Cl	EZH2 inh 64.5

Screening data (PubChem BioAssay)
